# ± gives the standard deviation of the averaged measurements.
# Tested on: E. coli BW25113 marRABp lux reporter
# Experiment: promoter activity interaction Z-score (Lux/OD deviation from empty-vector control); higher = stronger promoter induction by the compound
# Procedure: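 E. coli BW25113 (wild type or ΔmarA/ΔsoxS/Δrob) carrying pTU175 luxCDABE promoter reporters was grown in LB in 384-well plates at 37°C with each of 94 compounds at 4 two-fold concentrations, in biological duplicates. Luminescence and OD600 were read every 30 min for 12 h and integrated as AUC over 8 h (0-8 h WT, 1-9 h mutants). Lux AUC was divided by OD AUC; the interaction score is the residual of a Huber robust fit of each promoter against the empty-vector control, then Z-transformed per promoter.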
compound,measurement,setting,value
CCC(C)CCCC(=O)N[C@@H](CCN)C(=O)N[C@H](C(=O)N[C@@H](CCN)C(=O)N[C@H]1CCNC(=O)[C@H]([C@@H](C)O)NC(=O)[C@H](CCN)NC(=O)[C@H](CCN)NC(=O)[C@H](CC(C)C)NC(=O)[C@@H](CC(C)C)NC(=O)[C@H](CCN)NC1=O)[C@@H](C)O (stereo partly specified) [Colistin],promoter activity interaction Z-score,"0.048 µg/ml, genetic background: wild type",-0.253 ± 0.2
same,promoter activity interaction Z-score,"0.048 µg/ml, genetic background: ΔmarA",-0.196 ± 0.055
same,promoter activity interaction Z-score,"0.048 µg/ml, genetic background: Δrob",0.00109 ± 0.051
same,promoter activity interaction Z-score,"0.048 µg/ml, genetic background: ΔsoxS",0.178 ± 0.25
same,promoter activity interaction Z-score,"0.1 µg/ml, genetic background: wild type",-0.233 ± 0.24
same,promoter activity interaction Z-score,"0.1 µg/ml, genetic background: ΔmarA",-0.108 ± 0.097
same,promoter activity interaction Z-score,"0.1 µg/ml, genetic background: Δrob",-0.0851 ± 0.097
same,promoter activity interaction Z-score,"0.1 µg/ml, genetic background: ΔsoxS",0.0244 ± 0.049
same,promoter activity interaction Z-score,"0.19 µg/ml, genetic background: wild type",-0.154 ± 0.21
same,promoter activity interaction Z-score,"0.19 µg/ml, genetic background: ΔmarA",-0.0032 ± 0.049
same,promoter activity interaction Z-score,"0.19 µg/ml, genetic background: Δrob",0.0892 ± 0.15
same,promoter activity interaction Z-score,"0.19 µg/ml, genetic background: ΔsoxS",0.023 ± 0.025
same,promoter activity interaction Z-score,"0.38 µg/ml, genetic background: wild type",1.21 ± 0.13
same,promoter activity interaction Z-score,"0.38 µg/ml, genetic background: ΔsoxS",1.22
CCC[C@@H]1C[C@@H](C(=O)N[C@@H]([C@H]2O[C@H](SC)[C@H](O)[C@@H](O)[C@H]2O)[C@H](C)Cl)N(C)C1 [Clindamycin],promoter activity interaction Z-score,"0.26 µg/ml, genetic background: wild type",0.333 ± 0.029
same,promoter activity interaction Z-score,"0.26 µg/ml, genetic background: ΔmarA",0.0595 ± 0.25
same,promoter activity interaction Z-score,"0.26 µg/ml, genetic background: Δrob",0.168 ± 0.043
same,promoter activity interaction Z-score,"0.26 µg/ml, genetic background: ΔsoxS",0.145 ± 0.068
same,promoter activity interaction Z-score,"0.52 µg/ml, genetic background: wild type",-0.369 ± 0.4
same,promoter activity interaction Z-score,"0.52 µg/ml, genetic background: ΔmarA",0.0444 ± 0.093
same,promoter activity interaction Z-score,"0.52 µg/ml, genetic background: Δrob",0.0402 ± 0.096
same,promoter activity interaction Z-score,"0.52 µg/ml, genetic background: ΔsoxS",0.279 ± 0.051
same,promoter activity interaction Z-score,"1 µg/ml, genetic background: wild type",0.363 ± 0.56
same,promoter activity interaction Z-score,"1 µg/ml, genetic background: ΔmarA",-0.225 ± 0.051
same,promoter activity interaction Z-score,"1 µg/ml, genetic background: Δrob",0.279 ± 0.32
same,promoter activity interaction Z-score,"1 µg/ml, genetic background: ΔsoxS",0.414 ± 0.023
same,promoter activity interaction Z-score,"2.1 µg/ml, genetic background: wild type",0.13 ± 0.11
same,promoter activity interaction Z-score,"2.1 µg/ml, genetic background: ΔmarA",-0.108 ± 0.33
same,promoter activity interaction Z-score,"2.1 µg/ml, genetic background: Δrob",0.449 ± 0.032
same,promoter activity interaction Z-score,"2.1 µg/ml, genetic background: ΔsoxS",0.869 ± 0.17
O=C1CN(/N=C/c2ccc([N+](=O)[O-])o2)C(=O)N1 [Nitrofurantoin],promoter activity interaction Z-score,"0.45 µg/ml, genetic background: wild type",0.183 ± 0.32
same,promoter activity interaction Z-score,"0.45 µg/ml, genetic background: ΔmarA",0.105 ± 0.23
same,promoter activity interaction Z-score,"0.45 µg/ml, genetic background: Δrob",0.131 ± 0.13
same,promoter activity interaction Z-score,"0.45 µg/ml, genetic background: ΔsoxS",0.198 ± 0.24
same,promoter activity interaction Z-score,"0.89 µg/ml, genetic background: wild type",0.503 ± 0.047
same,promoter activity interaction Z-score,"0.89 µg/ml, genetic background: ΔmarA",0.249 ± 0.27
same,promoter activity interaction Z-score,"0.89 µg/ml, genetic background: Δrob",0.252 ± 0.052
same,promoter activity interaction Z-score,"0.89 µg/ml, genetic background: ΔsoxS",0.0792 ± 0.11
same,promoter activity interaction Z-score,"1.8 µg/ml, genetic background: wild type",1.04 ± 0.38
same,promoter activity interaction Z-score,"1.8 µg/ml, genetic background: ΔmarA",0.658 ± 0.16
same,promoter activity interaction Z-score,"1.8 µg/ml, genetic background: Δrob",1.16 ± 0.11
same,promoter activity interaction Z-score,"1.8 µg/ml, genetic background: ΔsoxS",0.447 ± 0.016
same,promoter activity interaction Z-score,"3.6 µg/ml, genetic background: wild type",7.36 ± 0.64
same,promoter activity interaction Z-score,"3.6 µg/ml, genetic background: ΔmarA",4.45 ± 1.7
same,promoter activity interaction Z-score,"3.6 µg/ml, genetic background: Δrob",12.8 ± 0.43
same,promoter activity interaction Z-score,"3.6 µg/ml, genetic background: ΔsoxS",12.2

# From the supplement of paper PMC12282887
